# Assay results taken from PubChem BioAssay (NCI).
# This is part of a sample that, as a whole, favours compounds with a hit. Of some 83,000 tested, about 20% had one in any assay.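 Each cell line was grown in a 96-well plate and treated with one concentration of compound for 48 hours. Values below 10 were considered active.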 Calls of active or inactive are those of the source.
# System: SK-MEL-28 melanoma
# Experiment: NCI-60 one-dose screen, 48 h (100 = growth as untreated, 0 = no growth, -100 = all killed)
# Settings: 10 µM unless noted
row,Compound,growth
1,COc1cccc(NC(=O)Nc2ccc(Nc3ncnc4sc5c(c34)CCN(C(=O)CCl)C5)cc2)c1,117% (inactive)
2,CCN(CC)CCNC(=O)c1c(C)[nH]c(/C=C2\C(=O)Nc3ccc(F)cc32)c1C,-69.1% (active)
3,CO[C@@H](C)Cn1c(=O)n(C)c2cnc3ccc(-c4cncc(C(C)(C)O)c4)cc3c21,-8.17% (active)
4,Cc1c(N)ccc(-c2ccc(N)c(C)c2S(=O)(=O)O)c1S(=O)(=O)O,115% (inactive)
5,CNC(=O)c1cc(Oc2ccc(NC(=O)Nc3ccc(Cl)c(C(F)(F)F)c3)c(F)c2)ccn1,-53.7% (active)
6,COCCOc1cnc2ccn([C@H](C)c3nnc4c(F)cc(-c5cnn(C)c5)cn34)c(=O)c2c1,44% (inactive)
7,N#Cc1c(-c2ccc(Cl)cc2)csc1NC(=O)Nc1cccc(C(F)(F)F)c1,14.3% (inactive)
8,CC(=O)C1CC(C)CCC1C(C)C (centres undefined),123% (inactive)
9,O=C(COc1cccc(/C=C2\Cc3ccc(Cl)cc3C2=O)c1)Nc1nccs1,124% (inactive)
10,O=C(Cn1ccnc1)Nc1ccc(-c2nc3ccccc3s2)cc1,105% (inactive)
11,CN1CCC(CNc2ccc3ncc(-c4cccc(OC(F)(F)F)c4)n3n2)CC1,-86.4% (active)

# System: EKVX NSCLC
# Experiment: as above
# Settings: 10 µM unless noted
row,Compound,growth
1,C=CC(=O)N1CCC(Oc2cc3c(Nc4ccc(Cl)c(Cl)c4F)ncnc3cc2OC)CC1,18.7% (inactive)
2,FC(F)(F)c1ccc(CNc2ccc(Cc3c[nH]c4ncc(Cl)cc34)cn2)cn1,30.3% (inactive)
3,O=S1(=O)OC(c2cc(Cl)c(O)c(Br)c2)(c2cc(Cl)c(O)c(Br)c2)c2ccccc21,110% (inactive)
4,CC(C)(C)OC(=O)N1CCC(O)[C@@H](O[Si](c2ccccc2)(c2ccccc2)C(C)(C)C)[C@H]1/C=C/c1ccccc1 (some centres undefined),40.7% (inactive)
5,Cc1cn(-c2cc(NC(=O)c3ccc(C)c(Nc4nccc(-c5cccnc5)n4)c3)cc(C(F)(F)F)c2)cn1,69.6% (inactive)
6,Cc1cnc(Nc2ccc(OCCN3CCCC3)cc2)nc1Nc1cccc(S(=O)(=O)NC(C)(C)C)c1,26.4% (inactive)
7,Cc1cccc(C)c1N1C(c2ccccc2)=NNC12C=CC(=O)c1c(O)cccc12 (centres undefined),91.3% (inactive)
8,C=CC(=O)Nc1cccc(Nc2nc(Nc3ccc(N4CCN(C(C)=O)CC4)cc3OC)ncc2C(F)(F)F)c1,1.17% (active)
9,COc1ccc(/C(C)=C(\c2ccc(Cl)cc2)c2ccc(OCCN3CCCCCC3)cc2)cc1,56.7% (inactive)
10,Cc1cc(C(=O)Nc2cc(Oc3ccc4nc(NC(=O)C5CC5)cn4n3)ccc2C)n(C)n1,58.8% (inactive)
11,CO[C@H](C(=O)N[C@@H](CCCCNC(=O)OCc1ccccc1)C(=O)OC(C)(C)C)[C@@H]1Cc2cc3cc(OC4CC(OC5CC(O)C(O)C(C)O5)C(O)C(C)O4)c(C)c(O)c3c(O)c2C(=O)[C@H]1OC1CC(OC2CC(OC3CC(C)(O)C(O)C(C)O3)C(O)C(C)O2)C(O)C(C)O1 (some centres undefined),-25.1% (active)
12,CCN(CCCOc1ccc2c(Nc3cc(CC(=O)Nc4cccc(F)c4)[nH]n3)ncnc2c1)CCOP(=O)(O)O,99.3% (inactive)
13,CC/C=C\C[C@H]1C/C=C2/C(=O)C=C[C@@H]2C/C=C\CCCC(=O)O1,11.8% (inactive)
14,Cc1cn(-c2cc(NC(=O)c3ccc(C)c(Nc4nccc(-c5cnccn5)n4)c3)cc(C(F)(F)F)c2)cn1,107% (inactive)
15,COc1cc2ncnc3c2cc1OCCCCCN(C)Cc1ccc(Br)cc1N3,21.4% (inactive)
16,C[C@@]1(C(=O)Nc2ccc(F)nc2)CCCN1c1nc(Nc2cc(C3CC3)[nH]n2)c2cccn2n1,46.2% (inactive)
17,C[C@]12O[C@H](C[C@]1(O)CO)n1c3ccccc3c3c4c(c5c6ccccc6n2c5c31)CNC4=O,-8.26% (active)
18,CCN1CCN(CCCN(C[C@H]2Cc3ccccc3CN2)[C@H]2CCCc3cccnc32)CC1,84% (inactive)
19,COCc1c(-c2ccc(NC(=O)Nc3cc(C(F)(F)F)ccc3F)c(F)c2)c2c(N)ncnn2c1CN1CCOCC1,-25.4% (active)
20,COc1cc2cc(NCc3ccc(F)cc3)nc(C)c2cc1OC,78.7% (inactive)
21,CC(=O)C1=C(C)NC(SCc2nnc(-c3ccc(C)cc3)o2)=NC1c1ccc(F)cc1 (centres undefined),107% (inactive)
22,N#CC[C@H](C1CCCC1)n1cc(-c2ncnc3[nH]ccc23)cn1,82.7% (inactive)
23,Cc1ccc(-[n+]2c3cc(N)c(C)cc3nc3cc(C)c(Nc4ccccc4)cc32)cc1,-22.6% (active)
